For 28 molecules, Potency and outcome results are on record in PubChem BioAssay (NCATS).

A short description of experiment [1]: P-glycoprotein substrates identified in KB-3-1 adenocarcinoma cell line, qHTS therapeutic library screen (AID 1346986). Further: nearly all actives have a fitted effect of over 60% in size. A digest of the protocol:
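Viability by CellTiter-Glo after 72 h compound exposure at 37 degree C, 5% CO2. Cytotoxic call: curve class -1.1 to -2.4, maximum response >50%, AC50 < 10 uM, compared across KB-3-1 and P-gp-overexpressing KB-8-5-11.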
A general note: Quantitative high-throughput screening tests each substance at several concentrations.

Experiment [2] can be described thus: P-glycoprotein substrates identified in KB-8-5-11 adenocarcinoma cell line, qHTS therapeutic library screen (AID 1346987). Further: nearly all actives have a fitted effect of over 65% in size. The method in brief:
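Human cervical adenocarcinoma KB-8-5-11 cells, selected in colchicine to over-express P-gp and assayed without it, were exposed for 72 h to titrated compounds. An ATP-based luminescent viability signal gave AC50.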

Molecules are shown by their SMILES. Results filed as inconclusive are left out. Active and inactive are the calls of the source. The call rests on the fitted dose curve; in most records, active means well fitted curve in the direction sought with a large enough effect; inconclusive means small, poorly fitted or top-dose-only effect, or another doubt; inactive means no such curve, though single readings can be large; an effect the other way counts as inactive or inconclusive.

As for `OC[C@H]1O[C@@H](OCCc2ccccc2)[C@H](O[C@@H]2OC[C@](O)(CO)[C@H]2O)[C@@H](O)[C@@H]1O`, the Potency entry in experiment [1] and in experiment [2] was “inactive” throughout.
Consider `OC[C@H]1O[C@@H](OC[C@H]2O[C@@H](OC/C=C/c3ccccc3)[C@H](O)[C@@H](O)[C@@H]2O)[C@@H](O)[C@@H]1O`, for which the Potency entry in experiment [1] and in experiment [2] was “inactive” each time.
Regarding `CC1(O)CCCC2(C)C1CCC13CC(CO)C(CCC12)C3` (stereo unspecified), the Potency entry in experiment [1] and in experiment [2] was “inactive” in each case.
Consider `CC(=O)c1ccc2c(c1)C(O)C(C(C)(C)O)O2` (stereo unspecified), for which the Potency result in experiment [1] and in experiment [2] was “inactive” throughout.
Turning to `C=C1C(=O)OC2CC3(C)C(CC12)C(C)=CC(O)C3OC(C)=O` (stereo unspecified), the Potency entry in experiment [1] and in experiment [2] was “inactive” in each case.
On to `CCC(Nc1ncnc2nc[nH]c12)c1nc2cccc(F)c2c(=O)n1-c1ccccc1` (stereo unspecified), for which the Potency entry in experiment [1] and in experiment [2] was “inactive” in each case.
As to `CC1=C(C(=O)O)/C(=C\CO[C@@H]2O[C@H](CO)[C@@H](O)[C@H](O)[C@H]2O)C(OC(=O)/C=C\c2ccc(O)cc2)C1` (stereo partly specified), the Potency entry in experiment [1] and in experiment [2] was “inactive” in each case.
Regarding `COc1c2c(c(C)c3c1C(=O)OC3)OC1(C)CC(O)C(C(C)(C)O)C(C)(CCC(=O)O)C1C2` (stereo unspecified), the Potency entry in experiment [1] and in experiment [2] was “inactive” each time.
As for `CC(C)(O)/C=C/CC(C)(O)C1C(O)CC2(C)C3CCC4C(C)(C)C(=O)CCC4(C)C3CCC12C` (stereo unspecified), the Potency entry in experiment [1] and in experiment [2] was “inactive” each time.
As to `OC[C@H]1O[C@@H](OC(CCCCc2ccc(O)cc2)CCc2ccc(O)cc2)[C@H](O)[C@@H](O)[C@@H]1O` (stereo partly specified), the Potency result in experiment [1] and in experiment [2] was “inactive” in each case.
Turning to `CC1(C)CC[C@]2(C(=O)O)CC[C@]3(C)C(=CCC4[C@@]5(C)CC[C@H](O[C@@H]6O[C@H](C(=O)O)[C@@H](O[C@@H]7OC[C@@H](O)[C@H](O)[C@H]7O)[C@H](O)[C@H]6O)C(C)(C)C5CC[C@]43C)C2C1O` (stereo partly specified), the Potency entry in experiment [1] and in experiment [2] was “inactive” in each case.
Regarding `C=C(C(=O)O)C1CC2=C(C)CCCC2(C)C[C@@H]1O` (stereo partly specified), the Potency entry in experiment [1] and in experiment [2] was “inactive” throughout.
On to `CC(C)C(=O)OC[C@H]1O[C@H](O[C@H]2O[C@H](CO)[C@@H](O)[C@H](O)[C@H]2O)[C@H](O)[C@@H](O)[C@@H]1O`, for which the Potency result in experiment [1] and in experiment [2] was “inactive” in each case.
Consider `O=c1[nH]ccc2cc(OC3CCNCC3)ccc12`, for which the Potency result in experiment [1] and in experiment [2] was “inactive” throughout.
Take `O=C1NC(=O)C(c2cn(-c3ccccc3)nc2-c2ccc(F)cc2)N1` (stereo unspecified): the Potency result in experiment [1] and in experiment [2] was “inactive” in each case.
Consider `Cn1c2ccc(F)cc2c2c(C(=O)N3CCCC3)cn(-c3ccccc3)c(=O)c21`, for which the Potency result in experiment [1] and in experiment [2] was “inactive” in each case.
For the molecule `O=C1OCc2cc3cccc(O[C@@H]4O[C@H](CO)[C@@H](O)[C@H](O)[C@H]4O)c3c(O)c21`, the Potency result in experiment [1] and in experiment [2] was “inactive” throughout.
Consider `COc1ccc(/C=C\C(=O)O)c(O[C@@H]2O[C@H](CO)[C@@H](O)[C@H](O)[C@H]2O)c1`, for which the Potency result in experiment [1] and in experiment [2] was “inactive” throughout.
Turning to `COc1cc(C(=O)OC[C@@]2(O)CO[C@@H](O[C@H]3[C@H](Oc4ccc(C(=O)O)cc4OC)O[C@H](CO)[C@@H](O)[C@@H]3O)[C@@H]2O)ccc1O`, the Potency entry in experiment [1] and in experiment [2] was “inactive” each time.
On to `CO[C@H]1O[C@@H]2O[C@]3(C)CC[C@H]4[C@H](C)CC[C@@H]([C@H]1C)[C@@]24OO3`, for which the Potency result in experiment [1] and in experiment [2] was “inactive” throughout.
As for `CCc1c(-c2ccccc2)c(-c2ccccc2)nn1-c1ccccc1-c1cccc(OCC(=O)O)c1`, the Potency entry in experiment [1] and in experiment [2] was “inactive” each time.
`CCCn1c(=O)c2[nH]c(-c3ccc(OCC(=O)O)cc3)nc2n(CCC)c1=O`: the Potency result in experiment [1] and in experiment [2] was “inactive” each time.
As for `COc1cc([C@H]2c3cc(O)c(OC)cc3C[C@@H](CO[C@@H]3O[C@H](CO)[C@@H](O)[C@H](O)[C@H]3O)[C@@H]2CO)ccc1O`, the Potency entry in experiment [1] and in experiment [2] was “inactive” each time.
For the molecule `O=C1NC(Cc2c[nH]c3ccccc23)C(=O)NC1Cc1cnc[nH]1` (stereo unspecified), the Potency entry in experiment [1] and in experiment [2] was “inactive” throughout.
Turning to `CC(=O)O[C@H]1CC[C@@]2(C)C(CC[C@@H](C)[C@]23Cc2c(O)cc4c(c2O3)CN([C@@H](CCC(=O)O)C(=O)O)C4=O)C1(C)C` (stereo partly specified), the Potency entry in experiment [1] and in experiment [2] was “inactive” in each case.
Regarding `O=C(Nc1c(-c2cccs2)nc2ccccn12)c1ccc(Cl)cc1`, the Potency result in experiment [1] and in experiment [2] was “inactive” in each case.
On to `CC1(C)CC[C@@]2(C(=O)O[C@@H]3O[C@H](CO)[C@@H](O)[C@H](O)[C@H]3O)C(C1)C1=CCC3[C@@]4(C)CC[C@@H](O[C@@H]5O[C@H](C(=O)O)[C@@H](O[C@@H]6OC[C@@H](O)[C@H](O)[C@H]6O)[C@H](O[C@@H]6OC[C@](O)(CO)[C@H]6O)[C@H]5O)C(C)(C)C4CC[C@@]3(C)[C@]1(C)C[C@H]2O` (stereo partly specified), for which the outcome in experiment [1] and in experiment [2] was “inactive [at 9.29 µM]” in each case.
For the molecule `COc1cc2ncnc(Nc3cccc(Cl)c3F)c2cc1OC(=O)N1CCN(C)C[C@H]1C`, the Potency result in experiment [1] and in experiment [2] was “inactive” each time.
